ATXN2 expr inh: reduces ATXN2 reporter expression in HEK-293 cells | HEK-293 ATXN2-luciferase reporter, luminescence, 24 h | Potency, µM (series often up to 57 µM), for the others: at the top dose activity change, negative = inhibition, hits mostly inhibitors | hit rate 0.72% among 360,000 | AID 1745845; further: potency means the concentration at half of the fitted maximal effect; on the % scale 0 is the no-effect control and ±100 the full control effect; nearly all actives have a fitted effect of over 55% in size
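qHTS (up to 57 uM final) was run with 24 h compound exposure of reporter cells at 37 °C. Each well was multiplexed: SteadyGlo luminescence measured ATXN2-luciferase expression after a fluorogenic Gly-Phe-AFC viability readout (25 uM final).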
TGFb inhibitor: blocks TGF-b signaling. Potency, µM (top dose mostly 46.1 µM), for inactives: at the highest dose activity, negative = inhibition, usual class: inhibitors. hit rate 1.2% among 410,000. HepG2 CAGA-GFP TGF-b/SMAD3 reporter, GFP fluorescence, 18 h; TGF-beta stimulated, 500 pg/mL final; further: potency means the concentration at half of the fitted maximal effect; on the % scale 0 is the no-effect control and ±100 the full control effect; nearly all actives have a fitted effect of over 65% in size
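Inhibition was scored as loss of TGF-beta-induced (500 pg/mL final, 18 hours, 37 degrees C) GFP in HEPG2 cells carrying a CAGA-GFP reporter, in DMEM with 1% FBS. Well GFP was summed per cell; Activity was normalised to unstimulated and stimulated DMSO wells, then concentration-response fitting.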
ATXN viability: viability counter-screen for ATXN expression inhibitors; S2 cells (HEK-293 line with an ATXN2-luciferase reporter) viability, CellTiter-Fluor protease fluorescence, 24 h; hit rate 0.49% among 400,000; Potency, µM (top dose mostly 56.7 µM), hits mostly cytotoxic; AID 651635; further: potency means the concentration at half of the fitted maximal effect; nearly all actives have a fitted effect of over 40% in size
HepG2 tox: HepG2 cytotoxicity, counter-screen for TGF-b inhibitors; HepG2 CAGA-GFP viability, ATP luminescence, 18 h; Potency, µM (highest dose often 46.1 µM), for inactives: at the highest dose activity change, negative = cytotoxicity, actives largely listed as cytotoxic; hit rate 0.76% among 410,000; AID 588856; further: potency means the concentration at half of the fitted maximal effect
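HepG2 CAGA-GFP cells (1000/well, DMEM with 1% FBS) received compound, then TGF-beta at 500 pg/mL final, and were incubated 18 hours at 37 degrees C. Viability was read by CellTiter-Glo luminescence. Media-only wells were set as complete cell-killing and DMSO as no toxicity.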
IL-1B inflam inh: inflammasome signaling inhibition, IL-1 beta readout | hit rate 4.7% among 360,000 | THP-1 LPS/ATP IL-1B secretion, AlphaLISA, 16 h; hits give low values | AID 743279 | activity change, % at 57.5 µM; in the data active means activity change below about -50%; inconclusive means mostly about -30% to -49%; further: on the % scale 0 is the no-effect control and ±100 the full control effect
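THP-1 cells pretreated 1 hr with compounds (up to 57.5 uM final), then stimulated with LPS (250 ng/mL final) plus ATP (1.25 mM final); secreted IL-1B measured by AlphaLISA after 16 hr, decreased signal indicating inhibition.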
Starred values were filed as active, the others as inactive; i = inactive; ? = inconclusive; . = no result shown; [ ] = another dose, or the depositor's remark. This is a sample that favours compounds with a hit; in the whole collection about 5.7% have one here. Unless noted, the call rests on the fitted dose curve; in most records, active means well fitted curve in the direction sought with a large enough effect; inconclusive means small, poorly fitted or top-dose-only effect, or another doubt; inactive means no such curve, though single readings can be large; an effect the other way counts as inactive or inconclusive.

SMILES | ATXN2 expr inh | TGFb inhibitor | ATXN viability | HepG2 tox | IL-1B inflam inh
O=C(Nc1ccn(CCCNCc2cccc3ccccc23)c(=O)n1)OCc1ccccc1 | -28.2% | ? | ? | -55.0% | -62.0*
Cc1cnc(-n2ncc(C(=O)NCC3COCCO3)c2C2CC2)nc1-c1cccs1 (stereo unspecified) | . | . | i | . | .
COc1ccc(NC(=O)CN(C)C(=O)c2cccc(S(=O)(=O)N3CC4(C)CC3CC(C)(C)C4)c2)cc1 (stereo unspecified) | -2.1% | 7.1% | ? | -3.4% | -71.8*
O=C(CN1C(=O)CCC1=O)Nc1ccc(Cc2ccc(NC(=O)CN3C(=O)CCC3=O)cc2)cc1 | -24.2% | -5.8% | i | -45.6% | -68.8*
CCN(CC)S(=O)(=O)c1cnccc1N1CCN(c2cccc(Cl)c2)CC1 | -25.9% | ? | i | -5.5% | -68.7*
Cc1ccc2c(/C=C/c3c[nH]c4ccccc34)ccnc2c1C | . | ? | . | -47.0% | .
Cc1c(C(=O)c2ccc(Cl)c(Cl)c2)cnc2cc3c(cc12)OCO3 | -19.9% | -10.3% | i | -7.1% | -22.3
CCc1cnc2c(c1SC(C(C)=O)C(=O)N(C)C)c(=O)n(C)c(=O)n2C (stereo unspecified) | ? | 0.0% | . | 3.0% | .
CC(=O)Nc1ccc(NC(=O)C2CC(=O)N(c3cccc(Cl)c3)C2)cc1 (stereo unspecified) | . | 7.8% | i | 3.0% | 23.2
Cc1cccc(CNCCn2cc(C(=O)Nc3ccccc3)nn2)c1 | . | . | i | . | .
CCOC(=O)c1ccc(NC(=O)CN2C(=O)C(C)(C)c3ccccc32)cc1 | -34.1% | -7.2% | ? | -9.0% | .
COc1ccc(C(=O)N(Cc2sccc2C)C2CCS(=O)(=O)C2)cc1Cl (stereo unspecified) | . | . | . | -29.4% | .
Cc1ccc(S(=O)(=O)c2cn(C)c3cc(N4CCN(C)CC4)c(F)cc3c2=O)c(C)c1 | ? | -2.9% | i | -24.3% | -93.2*
CCOC(=O)C1(CCOc2ccccc2)CCN(Cc2ccc3c(c2)OCCO3)CC1 | 0.0% | -10.1% | i | -18.5% | -88.2*
CCOc1cc(OCC)c(C(=O)CCC(=O)O)cc1OCC | 4.4% | . | i | . | .
COc1cc(/C=N/O)cc(Br)c1OC | -3.0% | -7.0% | i | 2.4% | 0.2
CCOC(=O)C1=CCN(S(=O)(=O)c2ccc(C)cc2)C1c1ccccc1 (stereo unspecified) | -20.0% | 7.5% | ? | -29.0% | 22.5
CCOc1ccc(CN2CCN(Cc3cc4ccccc4[nH]3)CC2CCO)cc1 (stereo unspecified) | -27.6% | ? | i | -1.5% | -6.2
Nc1ccc(Oc2ccccc2-c2ccccc2)cc1 | ? | -0.2% | i | 17.5% | -56.8*
O=C(CCCOc1ccc(Cl)cc1Cl)N/N=C/c1ccco1 | -14.9%[11.3 µM] | -0.4% | i | 18.7% | -1.6
Cc1ccc(C(=O)N2CCCC(C(=O)c3ccc(Oc4ccccc4)cc3)C2)cn1 (stereo unspecified) | ? | -28.9% | ? | -55.5% | -79.9*
CCn1c(Cl)c(C=O)s/c1=N\S(=O)(=O)c1ccccc1 | 12.6µM* | 3.55µM* | 14.1µM* | 8.91µM* | -3.3
COc1ccc(C(=O)C2CCCN(Cc3cnc(N4CCCC4)s3)C2)cc1OC (stereo unspecified) | . | 3.7% | i | -24.3% | 13.4
S=C(NCCc1c[nH]c2ccccc12)NC1CCCCC1 | 35.4%[11.3 µM] | -15.4% | i | 7.1% | -52.0*
N#C/C(=C\c1ccc(N2CCOCC2)o1)C(=O)Nc1ccc(O)cc1 | 13.5% | 112.9% | i | -7.0% | -55.3*
SMILES | ATXN2 expr inh | TGFb inhibitor | ATXN viability | HepG2 tox | IL-1B inflam inh
CC(=O)c1cccc(NC(=O)c2nc3ccccc3n(C)c2=O)c1 | 12.1% | 15.5% | i | -30.6% | .
C[C@H](O)[C@@H]1C(=O)N2CCc3ccc(-c4cccc(F)c4)cc3[C@@H]2C[C@@H]1N(C)S(=O)(=O)c1ccccc1 | -38.0% | ? | i | 4.0% | -51.9*
CCc1ccc(NC(=O)CSc2nc3n[nH]c(C)c3c(=N)n2-c2cccc(OC)c2)cc1 | -11.3% | 11.2% | i | -15.3% | -19.3
COc1ccc2c(c1)c1c(c(=O)n(-c3cc(Cl)ccc3C)c(=O)n1Cc1ccc(F)cc1)n2C | 1.7% | -9.5% | i | -1.0% | .
COc1ccc(/C=C2/CC/C(=C\c3ccc(OC)c(OC)c3OC)C2=O)c(OC)c1OC | -26.6% | 7.2% | i | 17.3% | -21.8
CCN1CCN(Cc2ccc(NC(=O)c3ccc(C)c(NC(=O)c4cncc(-c5cccs5)c4)c3)cc2C(F)(F)F)CC1 | 14.1µM* | ? | . | 10µM* | -110.0*
O=C(CSc1ncc2c(n1)-c1ccccc1N(Cc1ccc(F)cc1)S2(=O)=O)c1ccc(Cl)cc1 | -9.0% | 3.1% | i | 3.4% | .
Cc1cccc(-c2nc3scc(CCNS(=O)(=O)c4ccc(F)cc4C)n3n2)c1 | . | 11.2µM* | . | -32.9% | .
CCOC(=O)c1ccc(S(=O)(=O)N2CCN(CC(O)COc3cccc(C(C)=O)c3)CC2)cc1 (stereo unspecified) | 1.6% | 0.0% | i | -2.7% | -77.6*
CC(=O)c1c(C)[nH]c2ccc(OCC(O)CNCCc3ccccc3)cc12 (stereo unspecified) | . | -2.6% | . | -7.1% | .
Cc1cccc(Cn2c(SCc3ccc(C(=O)N4CCCCCC4)cc3)nc3ccncc32)c1 | . | 12.6µM* | . | -38.1% | .
COc1ccc(C2CC(c3cccs3)=NN2C(=O)CCl)cc1OC (stereo unspecified) | 12.6µM* | 10µM* | 11.2µM* | 7.08µM* | -102.6*
CCN(c1ccccc1)c1ncnc2c1cnn2-c1ccc(OC)cc1 | 82.1% | 39.8% | i | -7.6% | .
COc1cc(=O)n2c(c1C(=O)N(C)Cc1nccs1)CCN(Cc1c(F)ccc(F)c1F)CC2 | . | . | i | . | .
COc1ccc(-c2c(C)nc3c(-c4ccccn4)cnn3c2N)cc1 | 48.1% | 11.2µM* | i | -36.7% | -28.2
Cc1[nH]nc(-c2ccc(OCc3cnn(-c4ccccc4)c3)cc2O)c1Oc1ccc(F)cc1 | -9.9% | ? | i | -62.4% | 59.9
Cc1ccc(Sc2cc(C(=O)NCCCN(C)C)c3ccccc3n2)cc1 | -20.1% | 10.2% | ? | -14.3% | -69.3*
Cc1nc2c(C(=O)NCCc3ccc(Cl)cc3)c[nH]n2c(=O)c1Cc1ccc(Cl)cc1 | . | ? | . | 11.2µM* | .
C=CCS/C(N)=N\N=C\c1c(O)ccc2ccccc12 | 19.4% | 7.94µM* | i | -78.1% | 0.0
CCc1cccc(CC)c1NC(=O)/C(C#N)=C/c1ccccc1C(F)(F)F | ? | 12.6µM* | . | -94.7% | -98.6*
Cn1cnc([N+](=O)[O-])c1Sc1nc2ccccc2[nH]1 | ? | -1.9% | ? | 3.3% | -97.3*
Cc1ccc(S(=O)(=O)N2CCC(=O)N(CCOCc3ccc(C(F)(F)F)cc3)CC2)cc1 | ? | 11.2µM* | ? | -23.2% | ?
O=C(N/N=C/c1cccc2ccccc12)c1ccncc1 | . | 24.8% | i | 10.3% | -1.7
CC(C)C[C@H]1CNC(=O)C(=O)N1C[C@H]1CCCN1C[C@H](CC(C)C)N1C[C@H](Cc2ccccc2)N(CC2CCCCC2)C(=O)C1=O | 17.4% | . | i | . | 8.9
COc1cc(CN2CCC3(CCC(CNC(=O)c4cc(C)nn4C)O3)CC2)ccc1F (stereo unspecified) | . | . | i | . | .
CCOC(=O)c1cc(-c2ccccc2)n(CCCC(=O)Nc2cc(C)ccc2OC)c1C | . | -6.9% | . | -23.0% | .
OC1(c2ccccc2)CC(c2ccccc2)c2ccccc2O1 (stereo unspecified) | ? | ? | i | 22.4µM* | -99.2*
COC(=O)[C@@H]1CCCN1C(=O)c1c(OC)cc(=O)n2c1CCN(Cc1ccc(C)o1)CC2 | . | . | i | . | .

Source: PubChem
